# SARS PLP yeast: qHTS of Yeast-based Assay for SARS-CoV PLP; S. cerevisiae expressing SARS-CoV PLpro, growth rescue; Potency, µM (titrated, usually from 32.9 µM), most hits filed as activators; hit rate 0.19% among 330,000; calls by dose curve; further: nearly all actives have a fitted effect of over 55% in size
# Pf growth 96h: Primary qHTS for delayed death inhibitors of the malarial parasite plastid, 96 hour incubation; P. falciparum luciferase reporter growth, 96 h; Potency, µM (top dose mostly 28.7 µM), hits mostly inhibitors; hit rate 6.9% among 320,000; AID 504834, 2011
#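 Parasite growth measured via integrated firefly luciferase reporter in P. falciparum. Infected erythrocytes at 2% hematocrit, 0.05% parasitemia final were treated 96 hours at 37 C under 5% CO2, and luminescence was read.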
# RE007 growth inh: qHTS Assay for Inhibitors of the HIV-1 protein Vpr; S. pombe RE007 Vpr strain, BacTiter-Glo ATP luminescence, 24 h; Potency, µM (top dose mostly 92.2 µM), most hits filed as inhibitors; hit rate 0.21% among 360,000; AID 651644, 2012; active means well fitted falling curve with a large enough effect; inconclusive means small, poorly fitted or top-dose-only effect; inactive means no such curve, though single readings can be large or run the other way; further: nearly all actives have a fitted effect of over 50% in size
#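 Fission yeast RE007 carrying one integrated HIV-1 vpr copy, seeded at OD 0.01 in PMG+AL medium with 23 nL pinned compound. Grown 24 h at 30 degrees; viability read by BacTiter-Glo luminescence after 5 min.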
# Pf growth 48h: Primary qHTS for delayed death inhibitors of the malarial parasite plastid, 48 hour incubation | AID 504832, 2011 | Potency, µM (doses to about 28.7 µM), usual class: inhibitors | P. falciparum luciferase growth in erythrocytes, 48 h | hit rate 5.9% among 310,000
#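 Read-out is firefly luciferase luminescence from an integrated reporter in P. falciparum, so falling signal marks reduced parasite growth. Infected erythrocytes were at 2% hematocrit and 0.1% parasitemia (final) in Albumax-supplemented RPMI 1640.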
# NS1 inh: qHTS Assay for Inhibitors of Influenza NS1 Protein Function; Potency, µM (highest dose often 46.1 µM); hit rate 0.4% among 270,000; calls by dose curve; further: actives are rising curves; nearly all actives have a fitted effect of over 50% in size
#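 Growth recovery, yeast-based: influenza A NS1 expressed in S. cerevisiae causes slow growth, and suppressors are detected by OD600. The parent strain without NS1 is used as positive control.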
# A number is an active result; . = inactive; ? = inconclusive; / = no result shown. Shown are actives, neighbours in structure and some others; about 9.5% of the full set was active somewhere. Unless noted, the call rests on the fitted dose curve; in most records, active means well fitted inhibition curve with a large enough effect; inconclusive means small, poorly fitted or top-dose-only effect, or another doubt; inactive means no such curve, though single readings can be large or run the other way.
SMILES,SARS PLP yeast,Pf growth 96h,RE007 growth inh,Pf growth 48h,NS1 inh
COc1cc(C2NC(=O)NC(O)(C(F)(F)F)C2C(=O)c2cccs2)ccc1O (stereo not given),.,13µM,.,.,.
CCCCCC(=O)Nc1nc(C)c(-c2csc(Nc3cc(Cl)ccc3OC)n2)s1,.,3.7µM,.,7.4µM,.
Cc1ccc(C)c(NC(=S)/C(=C(\[O-])c2ccc(Cl)s2)[n+]2ccccc2)c1,.,5.9µM,.,?,/
COC(=O)C/C=C/[C@@H](C)[C@@H](/C=N/O[C@@H](C)c1cn([C@H](CO)Cc2ccccc2)nn1)NS(=O)(=O)c1ccc(C)cc1,.,11.7µM,/,?,.
CCOc1ccc(NC(=O)CSc2nnc(-c3ccccc3Cl)n2Cc2ccco2)cc1,.,0.033µM,.,?,.
O=C(Nc1cccc(S(=O)(=O)NC2=NCCCCC2)c1)c1ccc(Cl)cc1,.,?,.,.,/
CC(=O)c1c(C)n(-c2cccc(Cl)c2)c2ccc(O)cc12,.,2.6µM,.,.,.
C/C1=C2/[N-]C(C(CC(N)=O)[C@@]2(C)CCC(=O)NCC(C)OP(=O)([O-])O[C@H]2[C@@H](O)[C@@H](n3cnc4cc(C)c(C)cc43)O[C@@H]2CO)[C@]2(C)N=C(/C(C)=C3N=C(/C=C4N=C1C(CCC(N)=O)C\4(C)C)[C@@H](CCC(N)=O)[C@]\3(C)CC(N)=O)[C@@H](CCC(N)=O)[C@]2(C)CC(N)=O.CC(=O)O.[Co] (stereo not given in full),/,0.67µM,/,0.85µM,/
CCOC(=O)C1CCN(C(=O)c2ccc3nc(-c4ccc(OC)cc4)c(-c4ccc(OC)cc4)nc3c2)CC1,.,.,.,8.28µM,.
CC(C)(C)OC(=O)NCCCC[C@H](NC(=O)c1[nH]cnc1C(=O)Nc1ccc(CNC(=O)OC(C)(C)C)cc1)C(=O)OC(C)(C)C,.,3.3µM,.,3.3µM,.
CC(C)Oc1ccc(CNS(=O)(=O)c2csc(C(N)=O)c2)cc1,.,.,.,6.57µM,.
COc1ccccc1-c1cn[nH]c1-c1ccc(OCC(=O)NN)cc1O,.,?,.,?,?
CCO[C@@H]1OC(C(=O)N2CCCCCCC2)=C[C@H](c2csc3ccccc23)[C@H]1CCCO,.,?,.,8.3µM,.
O=C(CSc1nnc(CNC(=O)c2c(F)cccc2F)o1)NCc1ccc(F)cc1,.,.,.,.,.
Cc1nnc(SCC(=O)c2cc(C)n(-c3c(C)n(C)n(-c4ccccc4)c3=O)c2C)s1,.,.,.,.,.
C=CCn1c(=O)c2c(nc3n2CC(C)CN3CCc2ccccc2)n(C)c1=O (stereo not given),.,?,.,.,.
O=C(NCc1ccccc1Cl)C1CCN(C(=O)c2ccco2)CC1,.,?,.,.,.
CCOC(=O)C1C(c2ccc(O)c(O)c2)NC(=S)NC1(O)C(F)(F)F (stereo not given),.,12µM,.,.,.
COc1cc2[nH]c3c(Cl)ncnc3c2cc1OC,.,?,.,?,.
COC(=O)c1nc2nc(C)cc(C(F)(F)F)n2n1,.,11.7µM,.,.,.
COc1ccccc1N1CCN(C(=O)CCc2nnc3ccc(N4CCCC4)nn23)CC1,.,?,.,.,.
COc1ccc(Br)c(C=O)c1OS(=O)(=O)c1ccc(C)cc1,/,/,.,/,/
Cc1ccccc1NC1=C/C(=N\S(=O)(=O)c2ccc(C(=O)O)cc2)c2ccccc2C1=O,.,?,?,2.62µM,.
Cc1ccc(SCCNC(=O)CN(c2ccc3c(c2)OCO3)S(C)(=O)=O)cc1,.,/,.,?,.
Cc1ccc(C(=O)C(c2ccccc2)N2Cc3ccccc3C2=N)cc1 (stereo not given),.,10µM,.,?,.
SMILES,SARS PLP yeast,Pf growth 96h,RE007 growth inh,Pf growth 48h,NS1 inh
COc1ccc(C(=O)N/N=C(\c2ccccc2)c2ccccn2)cc1,.,3.7µM,/,2.6µM,.
CCN(c1ccc(NC(=O)COC(=O)CCc2cc(OC)c(OC)c(OC)c2)cc1)C(C)C,.,.,.,.,/
CCOC(=O)c1[nH]c2ccc(Cl)cc2c1NC(=O)/C=C/c1ccc2c(c1)OCO2,.,.,.,.,.
COc1ccc(-c2cnc(OC(C)(C)C)nc2OC(C)(C)C)cc1OC,.,/,.,10µM,.
Clc1nc2ccccc2cc1/C=N/Nc1nc2ccccc2[nH]1,.,?,.,0.52µM,.
CCOc1ccc(N(CC(=O)NCCSCc2ccco2)S(=O)(=O)c2ccc(F)cc2)cc1,.,.,.,?,.
Cc1ccc(NC(=O)CO/N=C/c2ccccc2C)c(C)c1,.,2.3µM,.,?,.
CCOC(=O)CSc1nc(N)cc(=O)[nH]1,.,?,.,.,.
CN(CC(=O)Nc1ccccc1Cl)C(=O)c1ccc(N2C(=O)CCC2=O)cc1,.,.,.,?,/
CCc1ccc2c(c1)cc(CN(C(=S)Nc1ccccc1C)C1CC1)c1nnnn12,.,?,.,3.29µM,.
